# PLK1 PBD block: blocks phosphopeptide binding to human PLK1 polo-box domain; P53350; Plk1 PBD binding of FITC phosphopeptide, fluorescence polarization; Potency, µM, without a hit: max response, negative = inhibition, usual class: inhibitors; 360,000 compounds, 2.8% hits; AID 720504; further: series mostly up to about 57 µM; on the % scale 0 is the no-effect control and ±100 the full control effect; nearly all actives have a fitted effect of over 65% in size
# Target sequence (P53350 whole entry, looked up, the tested form may be a part): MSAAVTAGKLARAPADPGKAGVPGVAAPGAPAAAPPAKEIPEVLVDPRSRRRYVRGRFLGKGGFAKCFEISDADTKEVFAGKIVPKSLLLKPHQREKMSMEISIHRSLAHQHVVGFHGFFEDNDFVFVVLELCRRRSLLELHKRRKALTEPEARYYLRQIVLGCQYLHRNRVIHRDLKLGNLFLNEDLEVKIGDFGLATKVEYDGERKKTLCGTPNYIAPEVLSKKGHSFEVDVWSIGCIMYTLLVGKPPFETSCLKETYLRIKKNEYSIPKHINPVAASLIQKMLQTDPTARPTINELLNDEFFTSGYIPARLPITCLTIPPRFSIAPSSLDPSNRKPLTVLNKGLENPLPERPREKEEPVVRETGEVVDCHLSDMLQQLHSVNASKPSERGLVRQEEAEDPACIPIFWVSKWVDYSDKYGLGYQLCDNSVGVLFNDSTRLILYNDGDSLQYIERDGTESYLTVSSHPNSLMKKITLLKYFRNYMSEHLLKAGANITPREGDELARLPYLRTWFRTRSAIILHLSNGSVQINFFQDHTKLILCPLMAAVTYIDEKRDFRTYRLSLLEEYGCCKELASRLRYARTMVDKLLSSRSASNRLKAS
# HP1b binding inh: inhibitors of HP1-beta chromodomain binding to methylated histone tails. P83916. AlphaScreen HP1-beta / biotin-H3K9me3 peptide binding. 390,000 compounds, 0.56% hits. AID 540317. Potency, µM (series often up to 114 µM), inactives show at the highest dose activity change, negative = inhibition, actives largely listed as inhibitors; further: nearly all actives have a fitted effect of over 70% in size
#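 AlphaScreen: HP1-beta (50 nM) preformed 30 min with biotin-H3(1-18)K9me3 peptide (50 nM) in PBS pH 7.4, 0.01% Tween-20. Compound added for 30 min at RT, then streptavidin donor/nickel chelate acceptor beads (10 ug/mL) for 30 min.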
# VDR inh: blocks the human vitamin D receptor. P11473. VDR-SRC2-3 peptide fluorescence polarization, 2 h. Potency, µM, inactives show max response, negative = inhibition, usual class: inhibitors. 400,000 compounds, 0.93% hits. AID 504847; further: on the % scale 0 is the no-effect control and ±100 the full control effect
#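 Fluorescence polarization assay measuring small-molecule disruption of VDR binding to the coregulator peptide SRC2-3. Compounds were pin-transferred (23 nl) into the reagent mix and incubated 2 h at room temperature before reading.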
# BAZ2B inh: blocks human BAZ2B. Q9UIF8. AlphaScreen BAZ2B-H3K14Ac peptide displacement. Potency, µM (top dose mostly 114 µM), for inactives: at the highest dose activity change, negative = inhibition, most hits filed as inhibitors. 360,000 compounds, 4.4% hits; further: on the % scale 0 is the no-effect control and ±100 the full control effect; nearly all actives have a fitted effect of over 60% in size
#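 BAZ2B (50 nM) with biotin-H3(5-23)K14Ac peptide (50 nM) in PBS pH 7.4, 0.01% Tween-20, preformed 30 min, then compound 30 min at room temperature; top concentration 110uM. AlphaScreen streptavidin donor/nickel chelate acceptor beads (10 ug/mL final), 20 min dark, signal read.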
# L3MBTL1 inh: L3MBTL1 (human) inhibition; AlphaScreen L3MBTL1–H3K9me1 peptide binding; Potency, µM (series often up to 57.1 µM), for the others: at the highest dose activity, negative = inhibition, hits mostly inhibitors; 230,000 compounds, 0.66% hits; AID 485360; further: on the % scale 0 is the no-effect control and ±100 the full control effect; nearly all actives have a fitted effect of over 60% in size
#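 AlphaScreen assay: L3MBTL1 (50 nM final) was preincubated 30 min at room temperature with biotinylated H3(1-15)K9me1 peptide (75 nM final), then 30 min with library compounds; streptavidin donor and nickel chelate acceptor beads (10 ug/mL final) added, 30 min dark.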
# JMJD2A Tudor: blocks the human JMJD2A Tudor domain | O75164 | AlphaScreen JMJD2A-Tudor / H3K4me3 peptide binding | Potency, µM (titrated, usually from 114 µM), for inactives: at the highest dose activity change, negative = inhibition, usual class: inhibitors | 390,000 compounds, 4.4% hits | AID 504339; further: on the % scale 0 is the no-effect control and ±100 the full control effect; nearly all actives have a fitted effect of over 50% in size
# * hit, by the source's call; u = inconclusive; x = not tested or not shown; ! = repeats disagree; [ ] = remark or other dose. Rows were chosen to be rich in hits. Some 6.9% of all compounds tested hit in one or more screens of this group. The call rests on the fitted dose curve; in most records, active means well fitted curve in the direction sought with a large enough effect; inconclusive means small, poorly fitted or top-dose-only effect, or another doubt; inactive means no such curve, though single readings can be large; an effect the other way counts as inactive or inconclusive. Potency means the concentration at half of the fitted maximal effect.
SMILES,PLK1 PBD block,HP1b binding inh,VDR inh,BAZ2B inh,L3MBTL1 inh,JMJD2A Tudor
CNc1nc(C)cc(C)c1S(=O)(=O)c1ccc(Cl)cc1,-8.2%,132.2%,4.6%,79.4%,30.2%,65.2%
O=C(CCN1CCCCCC1)Nc1cccc(Cl)c1,3.2%,17.9%,6.6%,7.4%,2.5%,-6.9%
CC(=O)c1nnn(-c2ccc(C)cc2Cl)c1C,x,41.0%,17.6%,1.2%,x,1.1%
COc1ccc(C(=O)CCN2CCC(C)CC2)cc1,u,48.0%,79.4µM*,-2.1%,x,1.7%
CN1CCC(N(C)CC(=O)Nc2ccccc2N2CCOCC2)CC1,3.4%,u,12.7%,56.2µM*,x,8.91µM*
O=[N+]([O-])c1cc(S(=O)(=O)Nc2cccc(C(F)(F)F)c2)ccc1-n1nnc2ccccc21,26.7µM*,u,10.4%,u,x,u
COCCn1c(SCC(=O)NC2CCCCC2)nc2c(c1=O)SCC2,-6.6%,19.4%,-16.0%,-21.6%,x,-18.6%
COc1ccc(Nc2cc(C(=O)NCCCN(C)Cc3ccccc3)c3ccccc3n2)cc1,x,7.2%,5.9%,u,x,u
Cc1ccc(-n2c(-c3cc(C)n(C)n3)n[nH]c2=S)cc1,-4.5%,14.2%,3.5%,-25.6%,10.2%,7.08µM*
Cc1nn(CC(=O)N2CCCCC2)c(=O)c2cc3occc3n12,x,69.1%,19.0%,-1.6%,x,-4.4%
COc1ccc(CCNc2ncnc3c2nnn3C)cc1OC,x,36.6%,14.9%,6.0%,x,5.5%
CN(C)CCC(=O)C(Cc1ccccc1)c1ccccc1 (stereo not drawn),4.74µM*,65.8%,44.7µM*,x,x,-3.5%
Oc1ccc(O)c(/C(=N/Nc2ccccc2)c2ccccc2)c1,x,x,x,44.7µM*,x,x
CCC(C)C(NC(=O)C(Cc1ccc(O)cc1)NC(=O)OCc1ccccc1)C(=O)OC (stereo not drawn),-4.7%,x,x,x,x,x
N#C/C(=C\c1ccc(-c2ccc(Cl)c(C(=O)O)c2)o1)c1nc2ccccc2[nH]1,x,7.2%,-13.5%,50.1µM*,-27.9%,u
COc1cc2c(cc1OC)C(COc1ccccc1OC)N(C(=O)c1ccc(S(=O)(=O)N3CCCC3)cc1)CC2 (stereo not drawn),x,-1.2%,2.2%,-13.7%,x,-21.4%
Cc1ccc(C(=O)CSc2nsc(C)c2C#N)cc1,15µM*,-25.9%,u,5.1%,12.4%,-19.8%
O=C(O)CSc1nnc(-c2ccc(Cl)cc2Cl)n1-c1ccccc1,1.4%,26.8%,4.1%,-2.9%,3.0%,-10.3%
CCNc1ncc2nc(C)c(=O)n(Cc3cccc(OC)c3)c2n1,x,x,-23.6%,x,x,x
CCN(CC)C(=O)c1sc(NC(=O)c2ccncc2)c(C(=O)OC)c1C,-19.7%,-7.8%,u,10.0%,4.5%,-7.1%
CCN(CC)CCCNC(=O)CNC(=S)N(CCCN1CCOCC1)Cc1cccs1,18.9µM*,0.6%,-3.4%,-16.5%,-4.5%,-31.4%
COc1cc(CN2CCCC(C(=O)c3ccc4c5c(cccc35)CC4)C2)cc(OC)c1O (stereo not drawn),u,-19.9%,-9.5%,39.8µM*,-13.0%,u
COc1cc(OC)c(C2CC(=O)N3CN(c4ccccc4C)CSC3=C2C#N)cc1OC (stereo not drawn),x,x,x,56.2µM*,-15.7%,x
Cc1cc(NC(=O)CCCN2C(=O)c3cccnc3C2=O)no1,2.99µM*,-6.1%,-18.6%,2.8%,-7.5%,u
COCCOCC(O)CN1CCN(c2ccc(C)cc2)CC1 (stereo not drawn),-15.9%,-37.8%,-12.5%,x,-7.1%,u
SMILES,PLK1 PBD block,HP1b binding inh,VDR inh,BAZ2B inh,L3MBTL1 inh,JMJD2A Tudor
Cc1ccc(NC(=O)C2CCCN(S(=O)(=O)c3c(C)nn(C)c3C)C2)c(C)c1 (stereo not drawn),x,13.4%,-8.0%,x,x,-22.7%
O=C(CSC1=N/C(=C/c2ccco2)C(=O)N1c1ccc(OC(F)F)cc1)NC1CCS(=O)(=O)C1 (stereo not drawn),-14.8%,-13.4%,-18.6%,50.1µM*,-1.5%,u
FC(F)(F)Oc1ccc(NC(=S)NCCCN2CCOCC2)cc1,11.9µM*,-1.4%,-7.4%,-19.3%,4.8%,-13.7%
O=C(O)COc1ccccc1/C=N/n1c(C2CCCCC2)n[nH]c1=S,u,0.9%,u,-4.9%,x,25.1µM*
O=C(NCc1cc(C(F)(F)F)ccc1Cl)c1cccc2c1C(=O)c1ccc(N3CCC(Cc4ccccc4)CC3)cc1S2(=O)=O,23.8µM*,43.6%,-7.9%,x,3.9%,11.9%
Cc1ccnc(NC(=O)C2CC(=O)N(c3ccc4c(c3)OCCO4)C2)c1 (stereo not drawn),-16.3%,13.9%,4.7%,79.4µM*,x,-14.1%
Cc1ccn2c(Nc3ccccc3C)c(-c3ccccn3)nc2c1,-13.3%,u,-7.2%,22.4µM*,x,44.7µM*!
CC(=O)c1cccc(OCC(O)CNCC2COc3ccccc3O2)c1 (stereo not drawn),2.8%,50.1µM*,-2.9%,31.6µM*,x,0.794µM*
Clc1cccc(OCCn2cncn2)c1Cl,-17.8%,-35.4%,-13.9%,56.2µM*,2.2%[11.4 µM],-3.1%[11.4 µM]
S=c1[nH]nc(-c2cc(-c3ccccc3)n[nH]2)n1/N=C/C=C/c1ccccc1,-3.8%,19.8%,-11.4%,-27.4%,-16.4%,u
COc1cccc(NC(=O)CSc2nnc3[nH]c(=O)cc(-c4ccccc4)n23)c1,x,59.0%,1.6%,5.1%,x,-3.9%
C(=N\n1cnnc1)/c1cccn1-c1ccccc1,-3.5%,18.2%,-5.3%,-32.6%,-8.4%,u
CC(NCC1(N2CCOCC2)CCCCC1)C(=O)N1CCc2ccccc21 (stereo not drawn),-7.6%,u,-14.3%,39.8µM*,x,2.82µM*
Cc1nn(-c2ccccc2)c(C)c1/C=C/C(=O)OCC(=O)Nc1ncc(C(F)(F)F)cc1Cl,-4.4%,18.6%,-13.0%,0.0%,7.6%,-12.9%
CNC[C@H](O)[C@H](O)[C@H](O)[C@H](O)CO,x,x,-5.9%,x,x,x
Cc1ccccc1Cn1nnc2c1C(=O)c1ccccc1C2=O,-7.9%,-1.7%,2.9%,x,x,-6.9%
CSc1nc(-c2ccccc2)c(C#N)c(=O)n1C,-13.5%,-1.1%,5.4%,-14.6%,-1.1%,0.0%
COC(Cn1cc(C)c(=O)[nH]c1=O)OC,-1.0%,24.9%,-0.5%,11.0%,x,-7.5%
COc1cc2cc3c(N)c(C(=O)Nc4sc(C)c(C)c4C#N)sc3nc2cc1OC,-14.8%,u,16.2%,56.2µM*,3.16µM*,79.4µM*
O=C(CCC(=O)N1CCN(c2ccccc2F)CC1)N1CCN(c2ccc(F)cc2)CC1,-19.4%,-2.6%,11.1%,-17.6%,1.4%,5.1%[57.1 µM]
CCc1cccc2sc(N3CCN(C(=O)C4CC4)CC3)nc12,x,46.9%,17.1%,9.7%,x,-2.6%
NC(Cc1ccc(O)c([N+](=O)[O-])c1)C(=O)O (stereo not drawn),-4.8%,-5.5%,-10.6%,50.1µM*,-0.2%,u
CN(C)c1ccc(N=Nc2ccccc2C(=O)OCC(=O)NC2CCCC2)cc1,15.0%,-86.5%,-7.5%,12.6µM*,u,31.6µM*
